# Laboratory results from PubChem BioAssay (NCATS).
# “And” between values parts separate entries of the source, which are not always exact repeats. Equal values may be shown once. Results filed as inconclusive are left out. The source made the active and inactive calls. Unless noted, the call rests on the fitted dose curve; in most records, active means well fitted curve in the direction sought with a large enough effect; inconclusive means small, poorly fitted or top-dose-only effect, or another doubt; inactive means no such curve, though single readings can be large; an effect the other way counts as inactive or inconclusive.
# Columns and labels:
# [1] = test system: Zika virus NS2B-NS3 protease; test: Primary screen GU AMC qHTS for Zika virus inhibitors (AID 1347154);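 further: 0% = no-inhibitor control and -100% = no-enzyme control; nearly all actives have a fitted effect of over 70% in size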
# Outline: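 Fluorogenic AMC-substrate cleavage by noncovalent NS2B-NS3 protease complex (25 nM, pH 8.0 Tris buffer with Tween 20) followed for 15 minutes at room temperature (~20% conversion). Percent inhibition from ex340/em450 signal change, fitted by 4-parameter Hill equation.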
# [2] = Primary qHTS for small molecule stabilizers of the endoplasmic reticulum resident proteome: Secreted ER Calcium Modulated Protein (SERCaMP) assay (AID 1508630); further: on the % scale 0 is the no-effect control and ±100 the full control effect
# Outline: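 The SH-SY5Y reporter protocol was run at 3 concentrations up to 38.3 uM (primary) or 11 concentrations (follow-up): 16 h compound, 100 nM thapsigargin for 4 h, then extracellular luciferase luminescence.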
# [3] = molecular target: Glucocorticoid receptor (Homo sapiens) (UniProt P04150); test: GR-GFP Redistribution (AID 450;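 active means compounds whose dose series gives a full or clear partial fitted curve of increased nuclear translocation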; further: potency means the concentration at half of the fitted maximal effect); conditions: U2OS GR-GFP nuclear translocation, laser cytometry, 2 h
# [4] = molecular target: Glucocorticoid receptor (Homo sapiens) (UniProt P04150); test: GR-EFC Redistribution (AID 451; calls by dose curve; further: potency means the concentration at half of the fitted maximal effect); conditions: CHO-K1 GR-EFC translocation, beta-gal luminescence, 2 h
# Outline: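 Translocation of GR-ED fusion to nuclear EA restores b-gal, read by luminescence after 1 h room-temperature detection. Engineered CHO-K1 biosensor cells, 1,000/well, exposed 2 h at 37 C to titrations up to 46 uM final.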
# [5] = molecular target: DNA dC->dU-editing enzyme APOBEC-3G (Homo sapiens) (UniProt Q9HC16); test: qHTS for inhibitors of Vif-A3G interactions: Validation (AID 588379); further: 0% is about no effect
# Outline: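 Yellow fluorescence (Ex 488, Em 500-530) of Vif-coexpressing HeLa A3G-eYFP cells, scanned by Acumen cytometer, reports blocked A3G degradation. Cells plated at 700/well overnight at 37 deg C before compound addition, then a further overnight compound incubation at 37 deg C.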
# [6] = Confirmatory qHTS for small molecule stabilizers of the endoplasmic reticulum resident proteome: Secreted ER Calcium Modulated Protein (SERCaMP) assay (AID 1508628); further: nearly all actives have a fitted effect of over 40% in size; further: potency means the concentration at half of the fitted maximal effect
# Outline: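 GLuc-SERCaMP-expressing SH-SY5Y cells, pretreated 16 h with compound, are challenged with thapsigargin to empty ER calcium stores; after 4 h, coelenterazine is added directly to the medium and luminescence is imaged.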
# [7] = molecular target: Rap guanine nucleotide exchange factor 3 (Homo sapiens) (UniProt O95398); test: Confirmatory qHTS for antagonist of cAMP-regulated guanine nucleotide exchange factor 3 (EPAC1) (AID 1645880);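 further: plate controls were DMSO only for no effect and full effect of the ATA control for full effect; nearly all actives have a fitted effect of over 55% in size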
# Outline: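 Released BODIPY-GDP fluoresces less than Rap1-bound BODIPY-GDP; the signal is followed at 480/540 nm at 5-min intervals over 30 min, after 5 min at room temperature. Reactions contain 100 nM EPAC1, 250 nM RAP1B-BODIPY-GDP and 50 uM GDP; results are normalized to ATA and DMSO.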
# [8] = molecular target: Rap guanine nucleotide exchange factor 3 (Homo sapiens) (UniProt O95398); test: Confirmatory qHTS for agonist of cAMP-regulated guanine nucleotide exchange factor 3 (EPAC1) (AID 1645881);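 further: EPAC1 catalysed release of BODIPY-GDP from Rap1B seen as fluorescence loss; 100% = effect of cAMP agonist control; nearly all actives have a fitted effect of over 75% in size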
# [9] = molecular target: Rap guanine nucleotide exchange factor 4 (Homo sapiens) (UniProt Q8WZA2); test: Confirmatory qHTS for agonist of cAMP-regulated guanine nucleotide exchange factor 4 (EPAC2) (AID 1645884);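 further: nucleotide exchange releases bodipy-GDP from Rap1 and this lowers its fluorescence; on the % scale 0 is the no-effect control and ±100 the full control effect; nearly all actives have a fitted effect of over 65% in size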
# [10] = molecular target: Mitogen-activated protein kinase 10 (Mus musculus) (UniProt Q61831); test: JNK3 AlphaScreen Assay (AID 530; active means well fitted curve in either direction with a large enough effect, not every such curve was filed as active;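 further: kinase came from lysate of stimulated human HepG2 cells; signal reports phosphorylation of biotinylated GST-cJun 1-79 at Ser73 with 10 µM ATP; on the % scale 0 is the no-effect control and ±100 the full control effect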)
# Outline: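 Kinase buffer: 20 mM Tris-HCl pH 7.6, 10 mM MgCl2, 1 mM DTT, 0.1 mM Na3VO4, 0.01% Tween-20; ATP 10 uM. Substrate biotin-GST-cJun(1-79), enzyme from activated HepG2 lysates. Detection by Ser73 phospho-antibody AlphaScreen.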
# [11] = qHTS Assay for Lipid Storage Modulators (AID 1519; calls by dose curve; on activity change, negative = inhibition: on the % scale 0 is the no-effect control and ±100 the full control effect); conditions: Drosophila S3 cells, BODIPY lipid droplet/cell ratio, laser cytometry, cells loaded with oleic acid
# Outline: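 Cells seeded at 5,000 per well were treated with compounds over a concentration series and loaded with oleic acid (400 uM, as added). Lipid droplet fluorescence (488 nm excitation, 500-530 nm channel) was read by laser-scanning cytometry and normalized to 20 uM Triacsin C.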
# [12] = molecular target: Ubiquitin carboxyl-terminal hydrolase 1 (Homo sapiens) (UniProt O94782); test: Inhibitors of USP1/UAF1: Pilot qHTS (AID 504865); further: nearly all actives have a fitted effect of over 35% in size; further: potency means the concentration at half of the fitted maximal effect;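 on activity change, negative = inhibition: rhodamine fluorescence freed from ubiquitin-rhodamine substrate followed over time; top concentration of the series differs between compounds; on the % scale 0 is the no-effect control and ±100 the full control effect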
# Outline: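 Enzyme-free wells gave the negative control, while test wells held 1nM USP1/UAF1 preincubated with compound for 15 min at room temperature. Ub-Rho at 150nM final started the reaction, and fluorescence at 480/540 nm was recorded kinetically.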
# [13] = Cell Viability qHTS for small molecule stabilizers of the endoplasmic reticulum resident proteome (AID 1508629); conditions: cell viability counter-screen, 100 nM thapsigargin for final 4 h;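 further: compound exposure about 46 h in total before the viability read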; further: potency means the concentration at half of the fitted maximal effect
# [14] = molecular target: Cytochrome P450 1A2 (Homo sapiens) (UniProt P05177); test: p450-cyp1a2 (AID 410; calls by dose curve; further: potency means the concentration at half of the fitted maximal effect)
# Outline: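 20nM CYP1A2, 100uM Luciferin-ME (=Km), 100mM KPO4; cpd 10 min RT; +NADPH regen, 60 min RT; stop/detect 20 min; luminescence. Normalized to furafylline 57 uM = full inhibition.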
# [15] = molecular target: Cytochrome P450 3A4 (Homo sapiens) (UniProt P08684); test: qHTS Assay for Inhibitors and Substrates of Cytochrome P450 3A4 (AID 884); further: potency means the concentration at half of the fitted maximal effect; nearly all actives have a fitted effect of over 50% in size
# Outline: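 Luminescent readout of luciferin produced by CYP3A4 (20 nM) dealkylation of Luciferin-PPXE, 25 uM (its KM). NADPH-driven reaction ran 60 min at RT after 10 min compound preincubation; data scaled to 57 uM ketoconazole as 100% inhibition.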
# [16] = molecular target: Cytochrome P450 3A4 (Homo sapiens) (UniProt P08684); test: qHTS Assay for Activators of Cytochrome P450 3A4 (AID 885); further: nearly all actives have a fitted effect of over 65% in size
# Outline: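 Human CYP3A4 dealkylates Luciferin-PPXE to luciferin, which luciferase detection converts to light. Substrate was at its KM (25uM), buffer 200mM KPO4, reaction 60 min at RT.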
# [17] = molecular target: 3',5'-cyclic-AMP phosphodiesterase 4B (Homo sapiens) (UniProt Q07343); test: qHTS Assay for Inhibitors of PDE-IV (AID 607; active means well fitted activation curve with a large enough effect in the main read-out, with a control signal flat, not every such curve was filed as active; further: % of control where 0% means no effect)
# Outline: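 HEK293 ACTOne cells with CNG channel (1000/well), endogenous PDE4; membrane potential dye, compounds up to 22.9 uM final. Fluorescence Ex 535/Em 590; RO 20-1724 (100 uM final) as reference.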
# [18] = molecular target: Cytochrome P450 2C9 (Homo sapiens) (UniProt P11712); test: qHTS Assay for Inhibitors and Substrates of Cytochrome P450 2C9 (AID 883); further: potency means the concentration at half of the fitted maximal effect; nearly all actives have a fitted effect of over 60% in size
# Outline: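 Turnover of Luciferin-H (100uM, KM) by 10nM human CYP2C9 was measured over 60 min at 37C with NADPH regeneration; inhibitors and some substrates reduce luminescence. Data normalized to sulphaphenazole 57uM.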
# DNA dC->dU-editing enzyme APOBEC-3G (Homo sapiens), sequence (Q9HC16 whole entry, looked up): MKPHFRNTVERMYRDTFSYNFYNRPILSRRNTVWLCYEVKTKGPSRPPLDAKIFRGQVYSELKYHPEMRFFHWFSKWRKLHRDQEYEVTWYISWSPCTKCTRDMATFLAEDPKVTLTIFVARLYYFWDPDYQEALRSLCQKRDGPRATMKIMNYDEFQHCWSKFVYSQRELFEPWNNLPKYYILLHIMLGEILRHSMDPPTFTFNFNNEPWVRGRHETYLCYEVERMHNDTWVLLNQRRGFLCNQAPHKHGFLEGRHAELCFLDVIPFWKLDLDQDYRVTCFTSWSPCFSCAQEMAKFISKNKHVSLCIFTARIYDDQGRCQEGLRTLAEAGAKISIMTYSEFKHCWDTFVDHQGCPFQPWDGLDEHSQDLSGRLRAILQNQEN
# Glucocorticoid receptor (Homo sapiens), sequence (P04150 whole entry, looked up, the tested form may be a part): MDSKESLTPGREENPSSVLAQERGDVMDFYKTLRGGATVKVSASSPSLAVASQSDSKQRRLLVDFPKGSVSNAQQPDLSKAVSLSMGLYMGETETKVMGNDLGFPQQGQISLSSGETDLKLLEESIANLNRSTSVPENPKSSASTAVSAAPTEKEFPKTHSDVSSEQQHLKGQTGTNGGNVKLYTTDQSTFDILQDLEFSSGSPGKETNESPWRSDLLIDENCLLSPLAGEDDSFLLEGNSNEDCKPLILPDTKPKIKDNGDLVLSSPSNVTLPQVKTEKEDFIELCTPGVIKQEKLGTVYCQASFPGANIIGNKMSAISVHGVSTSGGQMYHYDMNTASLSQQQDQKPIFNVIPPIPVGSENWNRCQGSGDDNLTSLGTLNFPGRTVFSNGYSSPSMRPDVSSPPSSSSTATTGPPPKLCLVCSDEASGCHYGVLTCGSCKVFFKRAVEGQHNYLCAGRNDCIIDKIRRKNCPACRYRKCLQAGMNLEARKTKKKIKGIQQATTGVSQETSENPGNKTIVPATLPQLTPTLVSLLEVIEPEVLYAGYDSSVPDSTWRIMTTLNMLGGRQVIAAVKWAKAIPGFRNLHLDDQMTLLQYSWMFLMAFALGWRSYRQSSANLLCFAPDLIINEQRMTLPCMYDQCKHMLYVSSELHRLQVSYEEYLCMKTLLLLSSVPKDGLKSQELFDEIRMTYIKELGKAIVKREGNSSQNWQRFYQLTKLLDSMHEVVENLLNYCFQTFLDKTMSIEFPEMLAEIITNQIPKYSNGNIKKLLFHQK
# Cytochrome P450 3A4 (Homo sapiens), sequence (P08684 whole entry, looked up): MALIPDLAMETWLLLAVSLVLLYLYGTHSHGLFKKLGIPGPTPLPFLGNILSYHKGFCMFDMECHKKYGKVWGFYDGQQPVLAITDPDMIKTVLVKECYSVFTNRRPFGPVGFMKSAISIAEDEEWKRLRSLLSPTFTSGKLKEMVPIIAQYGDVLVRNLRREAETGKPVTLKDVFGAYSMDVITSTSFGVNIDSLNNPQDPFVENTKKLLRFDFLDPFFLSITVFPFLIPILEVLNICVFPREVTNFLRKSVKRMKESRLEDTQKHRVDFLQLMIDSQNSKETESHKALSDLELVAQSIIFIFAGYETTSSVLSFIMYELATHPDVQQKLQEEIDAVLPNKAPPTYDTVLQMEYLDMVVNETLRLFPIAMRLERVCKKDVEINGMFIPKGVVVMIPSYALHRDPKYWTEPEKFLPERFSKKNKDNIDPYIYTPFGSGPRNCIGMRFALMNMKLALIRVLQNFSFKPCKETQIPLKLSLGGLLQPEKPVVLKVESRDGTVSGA
# Ubiquitin carboxyl-terminal hydrolase 1 (Homo sapiens), sequence (O94782 whole entry, looked up): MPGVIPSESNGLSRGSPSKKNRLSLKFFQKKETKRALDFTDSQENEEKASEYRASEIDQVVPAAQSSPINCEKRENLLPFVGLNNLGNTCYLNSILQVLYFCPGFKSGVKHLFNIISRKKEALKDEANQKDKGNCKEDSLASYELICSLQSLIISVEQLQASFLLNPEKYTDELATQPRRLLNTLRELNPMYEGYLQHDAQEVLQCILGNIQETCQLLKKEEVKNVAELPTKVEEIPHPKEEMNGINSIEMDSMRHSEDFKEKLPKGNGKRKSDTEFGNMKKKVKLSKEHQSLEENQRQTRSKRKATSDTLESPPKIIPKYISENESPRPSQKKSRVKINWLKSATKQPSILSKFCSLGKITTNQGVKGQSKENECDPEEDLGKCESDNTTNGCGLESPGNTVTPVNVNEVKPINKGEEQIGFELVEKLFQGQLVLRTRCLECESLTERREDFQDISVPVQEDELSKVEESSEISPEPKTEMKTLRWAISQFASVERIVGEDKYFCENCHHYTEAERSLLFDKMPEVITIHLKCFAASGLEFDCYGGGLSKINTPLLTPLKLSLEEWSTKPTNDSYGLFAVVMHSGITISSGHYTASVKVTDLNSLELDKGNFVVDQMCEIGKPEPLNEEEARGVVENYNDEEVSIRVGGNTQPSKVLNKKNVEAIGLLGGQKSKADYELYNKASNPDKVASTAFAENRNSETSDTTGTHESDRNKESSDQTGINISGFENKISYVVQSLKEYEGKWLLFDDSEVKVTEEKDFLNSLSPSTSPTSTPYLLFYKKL
# Rap guanine nucleotide exchange factor 3 (Homo sapiens), sequence (O95398 whole entry, looked up): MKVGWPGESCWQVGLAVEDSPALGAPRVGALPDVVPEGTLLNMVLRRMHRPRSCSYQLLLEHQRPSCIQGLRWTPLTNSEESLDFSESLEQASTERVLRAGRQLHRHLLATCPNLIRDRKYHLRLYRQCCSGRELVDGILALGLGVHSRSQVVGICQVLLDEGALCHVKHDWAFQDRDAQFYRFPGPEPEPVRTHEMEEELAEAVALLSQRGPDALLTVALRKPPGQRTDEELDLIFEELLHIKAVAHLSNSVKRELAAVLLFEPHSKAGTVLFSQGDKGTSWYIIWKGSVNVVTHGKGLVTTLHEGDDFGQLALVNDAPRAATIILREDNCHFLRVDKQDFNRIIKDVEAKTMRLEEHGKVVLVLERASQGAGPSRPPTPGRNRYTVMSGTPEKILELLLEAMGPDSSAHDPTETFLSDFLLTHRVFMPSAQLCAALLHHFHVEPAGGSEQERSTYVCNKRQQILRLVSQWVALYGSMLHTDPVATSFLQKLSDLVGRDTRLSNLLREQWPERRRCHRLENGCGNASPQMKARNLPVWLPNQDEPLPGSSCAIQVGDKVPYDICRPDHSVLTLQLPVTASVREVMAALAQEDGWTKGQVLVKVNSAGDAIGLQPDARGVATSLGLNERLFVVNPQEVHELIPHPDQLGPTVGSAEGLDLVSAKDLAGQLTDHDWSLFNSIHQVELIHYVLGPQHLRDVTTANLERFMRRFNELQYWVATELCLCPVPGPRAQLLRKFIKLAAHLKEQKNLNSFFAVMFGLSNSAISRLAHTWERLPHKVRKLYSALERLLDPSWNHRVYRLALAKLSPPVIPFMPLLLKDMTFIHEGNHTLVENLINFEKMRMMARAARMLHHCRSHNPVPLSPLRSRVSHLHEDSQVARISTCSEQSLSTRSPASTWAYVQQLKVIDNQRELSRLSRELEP
# 3',5'-cyclic-AMP phosphodiesterase 4B (Homo sapiens), sequence (Q07343 whole entry, looked up): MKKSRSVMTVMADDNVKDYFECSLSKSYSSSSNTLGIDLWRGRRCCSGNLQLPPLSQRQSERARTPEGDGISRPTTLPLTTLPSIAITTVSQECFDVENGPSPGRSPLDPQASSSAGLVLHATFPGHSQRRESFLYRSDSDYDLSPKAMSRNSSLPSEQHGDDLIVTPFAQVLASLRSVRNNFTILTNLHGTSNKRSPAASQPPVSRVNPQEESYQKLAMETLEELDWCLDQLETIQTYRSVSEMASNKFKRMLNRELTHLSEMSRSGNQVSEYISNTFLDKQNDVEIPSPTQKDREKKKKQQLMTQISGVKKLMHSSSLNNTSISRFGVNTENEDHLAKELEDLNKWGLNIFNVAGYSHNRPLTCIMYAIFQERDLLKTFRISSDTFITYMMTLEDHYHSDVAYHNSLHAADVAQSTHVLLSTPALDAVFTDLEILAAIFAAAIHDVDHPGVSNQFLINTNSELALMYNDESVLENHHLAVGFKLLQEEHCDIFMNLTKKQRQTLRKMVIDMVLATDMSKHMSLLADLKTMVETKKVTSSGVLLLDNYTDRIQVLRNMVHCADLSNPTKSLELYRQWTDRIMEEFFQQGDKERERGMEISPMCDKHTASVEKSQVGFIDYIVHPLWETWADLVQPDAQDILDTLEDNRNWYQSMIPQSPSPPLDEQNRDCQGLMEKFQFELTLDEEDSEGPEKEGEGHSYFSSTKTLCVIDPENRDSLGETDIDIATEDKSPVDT
# Cytochrome P450 1A2 (Homo sapiens), sequence (P05177 whole entry, looked up): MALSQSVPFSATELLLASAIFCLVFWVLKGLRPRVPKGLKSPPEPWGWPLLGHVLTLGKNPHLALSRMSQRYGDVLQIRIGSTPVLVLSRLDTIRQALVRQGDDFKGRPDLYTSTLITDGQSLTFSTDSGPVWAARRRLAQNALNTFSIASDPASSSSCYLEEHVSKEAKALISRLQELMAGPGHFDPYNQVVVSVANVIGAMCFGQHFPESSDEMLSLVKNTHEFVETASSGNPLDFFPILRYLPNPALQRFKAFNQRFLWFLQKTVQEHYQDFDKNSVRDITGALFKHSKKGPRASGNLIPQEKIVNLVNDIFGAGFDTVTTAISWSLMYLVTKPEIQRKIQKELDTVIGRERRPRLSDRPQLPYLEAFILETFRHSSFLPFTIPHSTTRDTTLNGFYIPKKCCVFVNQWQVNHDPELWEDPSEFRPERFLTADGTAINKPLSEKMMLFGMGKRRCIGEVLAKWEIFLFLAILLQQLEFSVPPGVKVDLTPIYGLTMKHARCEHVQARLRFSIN
compound,measurement,setting,value
NCC(CC(=O)O)c1ccc(Cl)s1 (stereo not drawn),Potency,[1],inactive
same,Potency,[2],inactive
CCCC[C@@H](C)[C@@H](OC(=O)C[C@@H](CC(=O)O)C(=O)O)[C@H](C[C@@H](C)C[C@H](O)CCCC[C@@H](O)C[C@H](O)[C@H](C)N)OC(=O)C[C@H](CC(=O)O)C(=O)O,Potency,[1],inactive
same,Potency,[2],inactive
CC(C)(O)[C@H]1O[C@@H]2CC[C@]3(C)[C@@]4(C)c5[nH]c6ccccc6c5C[C@@H]4CC[C@]3(O)C2=CC1=O,Potency,[3],6.76e-05 µM (active)
same,Potency,[4],> 46 µM (inactive)
same,Potency,[5],inactive
same,Potency,[1],inactive
same,Potency,[6],20 µM (active)
same,Potency,[7],inactive
same,outcome,[8],inactive
same,outcome,[9],inactive
O[C@@H]1[C@H](O)[C@H]2[C@@H](O)CCN2C[C@@H]1O,Potency,[3],> 46 µM (inactive)
same,Potency,[4],> 46 µM (inactive)
same,outcome,[10],inactive
same,"activity change, negative = inhibition",[11]; at 57.5 µM (top of the series),-2.53% (inactive)
same,max response,[11]; measured here: cell count channel max response,7.43%
same,max response,[11]; measured here: lipid channel max response,6.33%
same,Potency,[12],inactive
same,Potency,[5],inactive
same,Potency,[1],inactive
same,Potency,[6],inactive
same,Potency,[2],inactive
CC1CC2CCC(O2)C(C)C(=O)OC(C)CC2CCC(O2)C(C)C(=O)OC(C)CC2CCC(O2)C(C)C(=O)OC(C)CC2CCC(O2)C(C)C(=O)O1 (stereo not drawn),Potency,[1],inactive
same,Potency,[2],inactive
Fc1ccc(C(OCCN2CCN(C/C=C/c3ccccc3)CC2)c2ccc(F)cc2)cc1,Potency,[1],inactive
same,Potency,[13],20 µM (active)
COc1ccc2[nH]cc(C3=CCNCC3)c2c1,Potency,[14],0.251 µM (active)
same,Potency,[3],> 46 µM (inactive)
same,Potency,[4],> 46 µM (inactive)
same,outcome,[10],inactive
same,Potency,[15],1.26 µM (active)
same,Potency,[16],inactive
same,Potency,[12],44.7 µM (active)
same,Potency,[1],inactive
same,Potency,[6],12.6 µM (active) and 35.5 µM (active)
C[C@H](NC(=O)[C@@H](N)Cc1ccc(O)cc1)C(=O)N[C@@H](Cc1ccccc1)C(=O)NCC(=O)N[C@@H](Cc1ccc(O)cc1)C(=O)N1CCC[C@H]1C(=O)N[C@@H](CO)C(N)=O,"activity change, negative = inhibition",[1],8.07% [at 6.83 µM] (inactive)
same,"activity change, negative = inhibition",[2],-16.9% [at 3.88 µM] (inactive)
COC[C@H]([C@@H](O)[C@@H](O)C(=O)NCC[C@@H](C)c1nc(/C=C/C[C@H]2OC3(C[C@H](O)[C@H]2C)OC([C@@H](C[C@@H](O)[C@@H](C)[C@@H](O)[C@@H](C)/C=C(C)/C(C)=C/C=C/C(C)=C\C#N)OC)[C@@H](OP(=O)(O)O)C3(C)C)co1)N(C)C (stereo partly drawn),"activity change, negative = inhibition",[1],9.25% [at 4.99 µM] (inactive)
same,"activity change, negative = inhibition",[2],257% [at 1.51 µM] (inactive)
C=CCN1C[C@H](C)N([C@H](c2ccc(C(=O)N(CC)CC)cc2)c2cccc(O)c2)C[C@H]1C,Potency,[3],> 46 µM (inactive)
same,Potency,[4],> 46 µM (inactive)
same,outcome,[10],inactive
same,Potency,[17],inactive
same,Potency,[18],3.98 µM (active)
same,Potency,[16],inactive
same,Potency,[12],inactive
same,Potency,[5],inactive
same,Potency,[1],inactive
same,max response,[13],8.89% (inactive)
COC(C/C=C/C=C/CC/C=C\CC(C)/C=C\C(=C/C(=O)O)CC(=O)O)/C(C)=C\C=C(/C)C(=O)O (stereo not drawn),"activity change, negative = inhibition",[1],8.89% [at 6.83 µM] (inactive)
same,"activity change, negative = inhibition",[2],-26.8% [at 3.88 µM] (inactive)
CCCCC[C@@H](/C=C/C=C\CCCCCCCC(=O)O)OO,"activity change, negative = inhibition",[1],3.22% [at 0.59 µM] (inactive)
same,"activity change, negative = inhibition",[2],-19.4% [at 0.478 µM] (inactive)
CCCCCCCCCCCCCCCCOC[C@H](COP(=O)([O-])OCC[N+](C)(C)C)OC(C)=O,"activity change, negative = inhibition",[1],-0.0514% [at 6.83 µM] (inactive)
same,"activity change, negative = inhibition",[2],-28.3% [at 3.88 µM] (inactive)
CCCCC/C=C\C=C\[C@H](CCCCCCCC(=O)O)OO,"activity change, negative = inhibition",[1],-1.43% [at 0.59 µM] (inactive)
same,"activity change, negative = inhibition",[2],-24.7% [at 0.478 µM] (inactive)
